The results in this text go back to PubChem BioAssay (NCI).

Among the test systems are SK-MEL-2 melanoma; SN12C renal; UO-31 renal; TK-10 renal; ACHN renal; CAKI-1 renal; CCRF-CEM leukemia; MOLT-4 leukemia; A498 renal.
Test in all cases: NCI-60 one-dose screen, 48 h (100 = growth as untreated, 0 = no growth, -100 = all killed)
Details in all cases: 10 µM unless noted

This is part of a sample that, as a whole, favours compounds with a hit. Of some 83,000 tested, about 20% had one in any assay.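 Cells were grown in 96-well plates and exposed to the test compound at a single concentration for 48 hours; results are reported as percent growth, with values below 10 considered active.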 A number with no mark means an inactive call. The source made the active and inactive calls.

As for `Cc1ccc(NS(=O)(=O)c2ccc(-c3cnc(C4CC4)o3)cc2)cc1`, the growth in the assay with SK-MEL-2 melanoma was 23.9%; in the assay with SN12C renal, 42.2%; with UO-31 renal, 55.3%; in the assay with TK-10 renal it was 64.9%; in the assay on ACHN renal it was 46.6%; in the assay on CAKI-1 renal, 38.8%. For the same compound, the results for the growth with CCRF-CEM leukemia and with MOLT-4 leukemia were 35.5% and 32%, respectively.
As to `Cc1ccc(C2SCC(=O)N2NC(=O)c2[nH]c3ccc(F)cc3c2-c2ccccc2)cc1` (stereo not drawn), the growth in the assay with SK-MEL-2 melanoma was 97.6%; in the assay on SN12C renal it was 95.8%; in the assay on UO-31 renal it was 75.1%; with TK-10 renal, 108%; in the assay on ACHN renal it was 89.9%; in the assay with CAKI-1 renal, 77.1%. For the same compound, the growth is 86.5% in the assay with A498 renal, 89.1% with CCRF-CEM leukemia and 69.2% in the assay with MOLT-4 leukemia.
Consider `Cc1cc(=O)oc2c1ccc1oc(C(=O)c3ccccc3)c(C)c12`, for which the growth with SK-MEL-2 melanoma was 104%; in the assay with SN12C renal it was 71%; in the assay with UO-31 renal, 100%; in the assay with TK-10 renal, 113%; in the assay on ACHN renal, 76.9%; in the assay on CAKI-1 renal it was 77.1%. In addition, the growth is 82.8% in the assay with A498 renal, 69.1% in the assay on CCRF-CEM leukemia and 76.8% in the assay with MOLT-4 leukemia.
Regarding `O=C1/C(=C/c2ccc(F)cc2)CN(Cc2cn(CCNc3ccnc4cc(Cl)ccc34)nn2)C/C1=C\c1ccc(F)cc1`, the growth was -63.7% (active) in the assay on SK-MEL-2 melanoma; -75% (active) with SN12C renal; -95.8% (active) in the assay with UO-31 renal; -20.3% (active) with TK-10 renal; -100% (active) in the assay on ACHN renal; 1.43% (active) in the assay on CAKI-1 renal. Also, the growth with A498 renal is -79.3% (active); in the assay on MOLT-4 leukemia, -18.4% (active).
In the case of `CCCCCCCC/C=C\CCCCCCCCOc1cccc(CC(=O)NCC[N+]2(C)CCOCC2)c1`, the growth with SK-MEL-2 melanoma is 104%; in the assay on SN12C renal, 81.5%; in the assay on UO-31 renal, 82.1%; in the assay on TK-10 renal it was 75.1%; in the assay with ACHN renal, 94%; with CAKI-1 renal it was 70.1%. The results for the growth in the assay with CCRF-CEM leukemia and with MOLT-4 leukemia were 61.6% and 72.1%, respectively.
Take `O=C1Nc2ccc(Cl)cc2/C1=N/N=C(c1ccccc1)c1ccccc1`: the growth with SK-MEL-2 melanoma was 103%; with SN12C renal, 93.7%; in the assay on UO-31 renal it was 63.9%; with TK-10 renal, 111%; in the assay with ACHN renal, 87.5%; with CAKI-1 renal, 63%. Also, the growth is 92.7% in the assay on CCRF-CEM leukemia and 93.3% with MOLT-4 leukemia.
As for `CCC(C)Oc1cc(/C=N/NC(=O)c2cnn3c2NC(c2ccccc2)C3)ccc1OC` (stereo not drawn), the growth in the assay with SK-MEL-2 melanoma is 35.6%; in the assay with SN12C renal, 47%; in the assay with UO-31 renal, 53.8%; in the assay with TK-10 renal, 70.7%; in the assay with ACHN renal it was 40.7%; in the assay on CAKI-1 renal, 35.9%. Besides, the growth with CCRF-CEM leukemia is 23.1%; in the assay with MOLT-4 leukemia it was 24.9%.
With `COc1ccc(C2=NOC(CC(=O)N(CCO)CCO)C2)cc1OC1CCCC1` (stereo not drawn), the growth in the assay with SK-MEL-2 melanoma is 106%; with SN12C renal, 104%; with UO-31 renal, 88.3%; with TK-10 renal it was 98.9%; with ACHN renal it was 104%; in the assay with CAKI-1 renal it was 99.5%. In addition, the growth was 112% with CCRF-CEM leukemia and 125% in the assay on MOLT-4 leukemia.
In the case of `CCOC(=O)c1sc(NC(=O)CN2CCC(Cc3ccccc3)CC2)nc1C`, the growth with SK-MEL-2 melanoma was 133%; in the assay with SN12C renal, 106%; in the assay with UO-31 renal, 80.4%; in the assay on TK-10 renal, 106%; with ACHN renal, 107%; in the assay with CAKI-1 renal, 99.4%. Also, the growth in the assay on A498 renal is 100%; in the assay with CCRF-CEM leukemia it was 94.1%; in the assay with MOLT-4 leukemia, 84.3%.
Consider `Cc1nc2cc(Nc3nc(Nc4ccc(F)cc4)nc(-c4cccs4)n3)ccc2n1Cc1ccccc1`, for which the growth in the assay with SK-MEL-2 melanoma is 72.9%; with SN12C renal, 70.3%; with UO-31 renal, 36.5%; in the assay with TK-10 renal it was 62.7%; with ACHN renal, 45.6%; with CAKI-1 renal, 70.2%. The values for the growth in the assay with A498 renal, in the assay on CCRF-CEM leukemia and in the assay on MOLT-4 leukemia were 56%, 27.2% and 23.5%, respectively.
Turning to `O=C(c1cnn2c1NC(c1ccc(F)cc1)C2)N1CCCCC1` (stereo not drawn), the growth in the assay on SK-MEL-2 melanoma was 104%; in the assay with SN12C renal, 104%; in the assay on UO-31 renal it was 89.8%; in the assay with TK-10 renal, 105%; in the assay on ACHN renal, 102%; in the assay on CAKI-1 renal it was 93.4%. The growth with CCRF-CEM leukemia was 105%; with MOLT-4 leukemia, 108%.
In the case of `Clc1cccc(Cl)c1Nc1ccc2nnc(-c3ccncc3)n2n1`, the growth in the assay on SK-MEL-2 melanoma was 104%; in the assay on SN12C renal, 95.9%; in the assay on UO-31 renal it was 96.1%; in the assay with TK-10 renal, 102%; in the assay on ACHN renal it was 105%; in the assay on CAKI-1 renal it was 89.2%. The growth in the assay on A498 renal is 90.5%; in the assay on CCRF-CEM leukemia, 80.7%; in the assay on MOLT-4 leukemia, 96.1%.
`CC(C)(C)CC(C)(C)N(CSc1ccc(Cl)cc1)CSc1ccc(Cl)cc1`: the growth was 74.4% in the assay on SK-MEL-2 melanoma; 16.6% in the assay on SN12C renal; 25.5% in the assay with UO-31 renal; 76.5% in the assay on TK-10 renal; 63.8% with ACHN renal; 24.9% in the assay on CAKI-1 renal. Further, the growth in the assay with A498 renal was -7.24% (active); in the assay with CCRF-CEM leukemia, -19.8% (active); in the assay on MOLT-4 leukemia, -34.5% (active).
Consider `CCCCCn1c(=N)n(CC(O)COc2cccc(C)c2)c2ccccc21` (stereo not drawn), for which the growth in the assay with SK-MEL-2 melanoma was -34.1% (active); in the assay on SN12C renal it was 12%; in the assay on UO-31 renal, 0.645% (active); with TK-10 renal it was 21.4%; with ACHN renal it was 10.7%; in the assay on CAKI-1 renal it was 7.06% (active). Further, the growth with A498 renal was -3.77% (active); with CCRF-CEM leukemia it was 8.45% (active); in the assay with MOLT-4 leukemia it was 1.95% (active).
Take `COc1ccc(-c2c3c(N)c4c(nc3nc3c2c(C)nn3-c2ccccc2)CCCC4)cc1`: the growth is 101% in the assay on SK-MEL-2 melanoma; 93.4% with SN12C renal; 68.9% in the assay with UO-31 renal; 86.8% in the assay with TK-10 renal; 77.4% in the assay with ACHN renal; 83.9% in the assay on CAKI-1 renal. Further, the growth with A498 renal is 78.7%; in the assay on CCRF-CEM leukemia, 23.2%; with MOLT-4 leukemia, 23.6%.
